Fam108B inh: Fam108B inhibition, counter-screen for RBBP9 inhibitors; recombinant Fam108B, FP-Rh probe fluorescence polarization; inhibition, % at 9.51 µM; 300,000 tested, 0.33% active;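 active means inhibition above the screen mean inhibition plus 3 SD, computed separately per campaign, cut at about 18% in these data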;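 further: inhibitors lower polarization as less probe binds the enzyme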
pPAFAH inh: pPAFAH (human) enzyme inhibition; Q13093; recombinant pPAFAH, FP-rhodamine probe fluorescence polarization; inhibition, % at 3.39 µM; 330,000 tested, 1.5% active;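 active means inhibition above the mean inhibition across the screen plus 3 SD, cut at about 25% in these data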;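 further: inhibitors block binding of the rhodamine activity-based probe so polarization drops; 0% = enzyme with DMSO and 100% = wells lacking pPAFAH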
Target sequence (Q13093 whole entry, looked up): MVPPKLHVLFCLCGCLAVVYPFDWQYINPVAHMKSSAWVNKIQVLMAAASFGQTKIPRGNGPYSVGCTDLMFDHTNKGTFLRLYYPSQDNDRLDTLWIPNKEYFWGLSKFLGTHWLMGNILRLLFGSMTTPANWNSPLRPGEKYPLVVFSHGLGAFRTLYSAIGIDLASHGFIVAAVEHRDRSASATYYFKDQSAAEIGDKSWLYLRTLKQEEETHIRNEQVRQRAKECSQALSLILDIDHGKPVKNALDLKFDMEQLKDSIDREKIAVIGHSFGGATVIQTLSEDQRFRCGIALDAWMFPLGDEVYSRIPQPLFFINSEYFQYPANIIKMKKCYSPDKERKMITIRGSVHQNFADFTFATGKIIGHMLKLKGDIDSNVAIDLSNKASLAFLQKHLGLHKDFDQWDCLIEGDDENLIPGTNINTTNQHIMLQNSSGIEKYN
GSTO1 counter: counter-screen for RBBP9 inhibitors: inhibitors of human GSTO1 | inhibition, % at 5.96 µM | recombinant GSTO1, activity-based probe fluorescence polarization | 300,000 tested, 1.1% active | AID 1974 | P78417;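 active means inhibition above the campaign mean inhibition plus 3 SD, cut at about 35% in these data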;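 further: 0% = GSTO1-1 with DMSO and 100% = wells lacking GSTO1-1 enzyme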
PAD4 inh: inhibitors of human PAD4; Q9UM07; recombinant PAD4, RCA probe fluorescence polarization; inhibition, % at 6.36 µM; 330,000 tested, 0.41% active; AID 485272;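 active means percent inhibition above a cutoff equal to the mean of all tested compounds plus 3 SD, cut at about 15% in these data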;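 further: 0% = PAD4 with RCA probe and DMSO and 100% = probe without PAD4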
PME-1 inh: blocks human protein phosphatase methylesterase 1; Q9Y570; inhibition, % at 5.9 µM; recombinant PME-1, FP-Rh probe fluorescence polarization; 320,000 tested, 0.53% active;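 active means inhibition above the campaign mean of all compounds plus 3 SD, cut at about 26% in these data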;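 further: competitive labeling of PME-1 active site by serine hydrolase directed probe; 0% = PME-1 with DMSO and 100% = wells lacking PME-1 enzyme; inhibitors block probe labeling so polarization falls and inhibition rises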
Fam108b inh conf: confirmation of mouse Fam108b serine hydrolase inhibitors. shares compounds with Fam108B inh. inhibition, % at 9.51 µM. recombinant Fam108b, FP-Rh probe fluorescence polarization. 930 tested, 44% active. AID 1978;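 active means inhibition above a limit from the primary screen, the mean over all compounds plus 3 SD, cut at about 19% in these data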;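 further: 0% = median of active Fam108b wells and 100% = catalytically dead S170A mutant; inhibitors free the probe so polarization falls as inhibition rises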
Fam108b inh: inhibits mouse Fam108b in gel-based ABPP | inhibition, % at 20 µM | 260 tested, 44% active | recombinant Fam108b, fluorophosphonate probe | shares compounds with Fam108B inh; in the data active means inhibition above about 40%
* hit, by the source's call; . = no result shown. This is a sample that favours compounds with a hit; in the whole collection about 2.3% have one here.

SMILES	Fam108B inh	pPAFAH inh	GSTO1 counter	PAD4 inh	PME-1 inh	Fam108b inh conf	others
C=C(C)Cn1c(SCC)nc2ccccc2c1=O	3	-2	12	-3	-6	.
CCc1ccc(OCC(=O)Nc2ccc(N3CCN(S(C)(=O)=O)CC3)cc2)cc1	-2	4	13	0	1	.
NS(=O)(=O)c1ccc(N=Nc2c(-c3ccccc3)[nH]n(-c3nc(-c4ccccc4)cs3)c2=O)cc1	33*	3	22	4	13	1
COc1ccccc1N(CC(=O)NCc1ccc2c(c1)OCO2)C(=O)CCC(=O)Nc1nccs1	-1	0	4	5	1	.
Cc1cc(N/N=C/c2c(O)ccc3ccccc23)nc(-c2ccccc2O)n1	70*	21	0	3	57*	103*
O=C(N/N=C/c1ccc(O)cc1)c1cccc(N/N=C/c2ccc(O)cc2)c1	56*	8	-15	-5	31*	48*
CCCOc1ccc(C2C3=C(Nc4nc(N)[nH]c(=O)c42)c2ccccc2C3=O)cc1 (centres undefined)	23*	17	2	-4	13	19*
Nc1nn2cc(-c3ccc(Br)cc3)nc2c2ccccc12	27*	-5	-27	-1	-1	3
c1ccc2c(c1)nc(Nc1ccc3c(c1)OCO3)c1nnnn12	23*	15	-13	-2	16	7
O=C(NC1CC1)C1CCN(c2ncccn2)CC1	1	1	5	-2	-7	.
Cc1ccc2[nH]c(C)c(/C=N/Nc3nc4ccccc4s3)c2c1	27*	19	-25	2	58*	3
O=C(Nc1cccc(Cl)c1)c1cc(N=Nc2ccc([N+](=O)[O-])cc2Cl)ccc1O	26*	22	-8	4	22	-1
COc1cc2cc(-c3ccc(O)cc3O)nc(C)c2cc1OC	20*	21	1	-3	16	21*
O=S(=O)(/N=C(/Nc1ccc(Cl)cc1Cl)c1ccccc1)c1cccs1	-2	10	-1	-7	4	.
CCCc1cc(=O)n2[nH]c(-c3ccccc3)cc2n1	4	-1	-20	-1	3	.
CC[C@@H](C)[C@@H](C(=O)N1CCN(C(=O)OC(C)(C)C)CC1)n1cc(CCCCNC(=O)OC(C)(C)C)nn1	-1	8	6	6	3	.
O=C(Nc1cccc2cccnc12)C1CCCC1	-1	-6	5	-2	-8	.
Cc1nc2cc(NC(=O)N3CCN(c4ccccn4)CC3)ccc2o1	-2	-2	0	-8	-2	.
CC(NC(=O)c1ccccc1)C(=O)OCC(=O)c1c(N)n(C)c(=O)n(C)c1=O (centres undefined)	.	-1	.	-1	0	.
Cc1c(C(=O)NCC(c2ccco2)N(C)C)oc2c(Cl)cccc12 (centres undefined)	-2	8	8	-3	-3	.
CCN(C(=O)CN(C)Cc1cccc(Cl)c1Cl)c1c(N)n(Cc2ccccc2)c(=O)[nH]c1=O	2	1	0	-7	-8	.
O=C(NC(=S)NNC(=O)c1ccccc1O)c1cccc([N+](=O)[O-])c1	19*	17	7	0	5	10
Cc1cccc(N=Cc2nc(-c3ccccc3Br)oc2O)n1	.	.	.	.	.	.	Fam108b inh=50*
COc1ccc2nc(C)cc(N/N=C/c3cccc(OC)c3O)c2c1	19*	14	11	-3	14	-1
CC(C)CSC1=NSC2=NC(=O)/C(=C\c3coc4ccccc4c3=O)C(=N)N12	37*	10	-57	-27	22	40*	Fam108b inh=15
SMILES	Fam108B inh	pPAFAH inh	GSTO1 counter	PAD4 inh	PME-1 inh	Fam108b inh conf	others
Nc1ccc2nc(-c3cccc(-c4nc5ccc(N)cc5[nH]4)c3)[nH]c2c1	25*	6	-7	-22	51*	146*	Fam108b inh=90*
O=C(Nn1c(C2CCCCC2)nc2ccccc2c1=O)c1ccc([N+](=O)[O-])cc1	0	3	-1	2	-1	.
COc1ccc(-c2cc(-c3cc(C)ccc3O)[nH]n2)cc1	-3	-10	-24	-5	13	.
c1cc2c3c(cccc3c1)NC(c1ccc3c(c1)OCO3)N2	24*	0	35*	-6	23	4
Cc1ccccc1-c1nc2sc3c(c2c(=O)o1)CCC3	21*	17	2	-1	-5	11
Oc1ccc(-c2csc(Nc3ccccn3)n2)c(O)c1	19*	9	9	0	14	12
Cc1ccc(S(=O)(=O)Nc2csc(C)c2C(=O)O)cc1	47*	3	19	-1	2	2
O=c1cnnc(NCc2ccccc2)[nH]1	22*	4	0	1	-5	2
Clc1ccc(C2Nc3cccc4cccc(c34)N2)cc1	28*	16	35*	1	19	22*
CCOC(=O)c1sc(NC(=O)Nc2ccc(Cl)cc2)cc1C	44*	26*	-56	-4	20	83*	Fam108b inh=95*
Cc1ccc(OCCn2cc(/C=N/NC(=O)c3ccncc3)c3ccccc32)cc1	34*	23	-21	3	69*	-11
CCOC(=O)Nc1ccc(Oc2ccccc2)cc1	-4	4	-2	3	6	.
CCc1c(C(=O)Nc2ccc(OC)c(Cl)c2)[nH]c(C)c1C(C)=O	19*	5	-14	-3	-4	39*	Fam108b inh=0
O=C(Nc1ccc(-c2csc(Nc3ccccc3)n2)cc1)c1cc([N+](=O)[O-])cc(C(F)(F)F)c1	64*	2	-11	2	1	87*	Fam108b inh=100*
COc1ccc(-n2nc(C(=O)NCC(=O)NCCN(C)C)c3ccccc3c2=O)c(OC)c1	0	5	6	1	4	.
COc1ccc(CCNC(=O)COC(=O)Cc2c[nH]c3ccccc23)cc1OC	.	1	.	-5	.	.
O=C(OCc1cc(=O)n2ccsc2n1)c1ccccc1O	.	0	.	5	.	.
Cc1[nH]c2ccccc2c1/C=N/NC(=O)C1CC1(c1ccccc1)c1ccccc1 (centres undefined)	21*	8	-2	-6	42*	16
Fc1ccc2nc(Nc3nc4cc5c(cc4s3)OCO5)sc2c1	40*	24	0	-4	52*	46*	Fam108b inh=95*
O=C(CCC(=O)c1ccc(Cl)cc1)OCn1nnc2ccccc2c1=O	.	10	.	1	.	.
CC(Cc1ccsc1)NC(=O)CCc1nnc(CCc2ccccc2)o1 (centres undefined)	3	6	3	-3	-1	.
CC(=O)NC1=NN(C(C)=O)C(C)(c2ccco2)S1 (centres undefined)	22*	-6	-7	-8	4	3
O=C1/C(=C\c2cc([N+](=O)[O-])ccc2O)SC(=S)N1Cc1ccc(Cl)cc1	-164	-16	-162	-106	-340	.

Compound activity as filed in PubChem.
